From PubChem BioAssay
iPSC survival up = enhancers of single-cell hiPSC survival, primary screen, ATPlite luminescence. 100% = ROCK inhibitor wells, 0% = DMSO. survival enhancement, % at 20 µM. 0.044% of 360,000 active; in the data active means survival enhancement above about 18%;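 further: cells exposed to compounds for 16 hours before the ATP read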
PPC-1+TRAIL kill = compounds killing PPC-1 cancer cells with TRAIL present, primary screen, TRAIL potentiator project, ATPLite luminescence, uHTS | PPC-1 cells + TRAIL, ATPLite viability luminescence | cell killing (% activity), % at 4 µM or 5 µM | 0.41% of 220,000 active;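 active means cell killing above 50% in the first pass at 4 µM, then a duplicate retest at 5 µM averaging 50% or more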;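 further: plate controls were cells with TRAIL plus DMSO for no effect and medium-only wells lacking cells for full effect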
C8 TRAIL sens = viability loss with TRAIL in NB7+C8 cells, primary screen, TRAIL sensitizer project, cell-based, ATPlite luminescence. AID 624354, 2012. 1% of 360,000 active. inhibition (viability loss, TRAIL sensitization), % at 10 µM;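 active means compounds causing at least 50% loss of cell viability in the single-dose screen, relative to plate controls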
HIF-2a inh = HIF-2a reporter inhibitors, primary screen, luminescence, 786-0 RCC cells | 786-0 RCC cells HIF-2a reporter, luciferase luminescence, overnight | inhibition, % at 18.8 µM | 0.72% of 360,000 active | AID 624352, 2012;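 active means inhibition of the luminescence signal of 40% or more relative to plate controls, in a single-dose primary screen at 18.75 µM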
KKLEB cytotox = cytotoxicity in KKLEB CF airway cells, primary screen, cytotoxicity control for CF NF-kB inhibitor project, cell-based, uHTS, fluorescence assay plates | KKLEB CF airway cells viability, ATPlite luminescence, overnight; stronger effect = lower value; cells stimulated with P. aeruginosa culture filtrate | activity change (cytotoxicity), % at 5 µM | 0.36% of 360,000 active | AID 602141, 2011;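 active means corrected activity change at or below -50% at 5 µM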
CF NFkB inh = inhibitors of PAF-induced NF-kB signaling, primary screen, cell-based, GFP fluorescence, uHTS; KKLEB NF-kB-GFP reporter, GFP fluorescence overnight; inhibition, % at 5 µM; 0.86% of 360,000 active; AID 588850, 2011;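 active means at least 50% inhibition at 5 µM, scaled per plate between neutral and stimulator controls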;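 further: PAF is a Pseudomonas aeruginosa culture filtrate used as stimulus; plate controls were PAF-stimulated DMSO wells for no effect and unstimulated DMSO wells for full effect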
* marks the source's active call; other numbers are inactive results; nt = no result given. Only some compounds are listed: those with a hit (about 2.2% of all), similar ones and a draw of the others.

SMILES	iPSC survival up	PPC-1+TRAIL kill	C8 TRAIL sens	HIF-2a inh	KKLEB cytotox	CF NFkB inh
CC1C(=O)Nc2ccccc2N1C(=O)c1ccc(O)cc1 (centres undefined)	0	nt	-2	6	-6	3
O=C(Nc1ccccc1NC(=O)c1c(F)c(F)c(F)c(F)c1F)c1c(F)c(F)c(F)c(F)c1F	-3	-16	82*	14	-4	10
CC(=O)N(CCN(C(C)=O)c1ccccc1)c1ccccc1	1	-8	-2	9	-2	4
O=C(Nc1c(F)c(F)c(F)c(F)c1F)C1CCCCC1	-2	6	-18	7	5	0
COc1cccc(/C=N/Nc2ccc(S(=O)(=O)O)cc2)c1O	0	-8	-3	18	5	6
CC1(C)N=C(N)N=C(N)N1c1cccc(C#N)c1	0	nt	82*	23	3	-6
COc1ccccc1-c1cn[nH]c1-c1ccc(OCc2ccccc2)cc1O	2	13	18	23	8	5
CCC(C)c1ccc(NC(=O)Nc2cnccn2)cc1 (centres undefined)	0	nt	39	-236	-11	26
COc1ccc(OC)c(NC(=O)c2cc(-c3cc(Cl)ccc3O)n[nH]2)c1	3	7	51*	-20	5	22
CC(=O)OCC(=O)C1(O)CCC2C3CC(F)C4=CC(=O)CCC4(C)C3C(=O)CC21C (centres undefined)	-1	nt	1	15	-2	28
O=C1CCCCC(=O)[C@H](OC(=O)c2ccccc2)C[C@H](c2ccccc2)O1	0	nt	67*	5	nt	nt
Cc1ccccc1C(=O)Nc1nnc(SCC(=O)NCc2ccco2)s1	0	nt	59*	-19	2	-3
COC(=O)c1ccccc1NC(=O)c1nc(S(=O)(=O)Cc2ccccc2)ncc1Cl	11	nt	95*	-33	-95*	96*
Cc1ccc(-c2cc(C(=O)N3CCN(c4ccccc4O)CC3)c3ccccc3n2)o1	0	nt	65*	-134	-17	9
Cc1noc2ncnc(Sc3ccc(Cl)cc3)c12	0	8	18	34	-12	36
Cc1ccccc1NC(=O)COC(=O)c1cc(S(=O)(=O)N2CCOCC2)ccc1C	1	nt	4	8	-3	14
O=C(N/N=C/c1ccc(O)cc1O)c1ccncc1	0	nt	18	6	-8	8
Cc1cccn2c(CNCCc3ccco3)c(C(=O)N3CCOCC3)nc12	1	nt	-24	0	2	10
COc1ccccc1C=NNC(=O)NN=Cc1ccccc1OC	-4	nt	65*	-181	-23	-14
COCCn1c(C)cc(C(=O)CSc2ccc(NC(C)=O)cc2)c1C	1	0	7	11	0	4
Cn1ccnc1C1CCCCN1C(=O)c1cc(COc2ccc(F)cc2Cl)on1 (centres undefined)	1	9	3	-5	-4	2
O=C(Nc1ccccc1)c1cc(C2CCCN(C(=O)c3ccccc3)C2)on1 (centres undefined)	-2	nt	4	-256	-10	12
CCCS(=O)(=O)c1nc(S(=O)(=O)c2ccc(C)cc2)c(N2CCN(CC)CC2)s1	0	nt	12	0	6	3
CCOC(=O)CN1C(=O)SC(CC(=O)Nc2nccs2)C1=O (centres undefined)	-1	11	60*	13	3	2
Cc1cc(C)nc(SCc2ccc(C(=O)N/N=C/c3ccco3)cc2)n1	5	14	-1	11	8	2
SMILES	iPSC survival up	PPC-1+TRAIL kill	C8 TRAIL sens	HIF-2a inh	KKLEB cytotox	CF NFkB inh
COCCn1c(C)cc(C(=O)CSc2nncn2-c2ccccc2)c1C	-1	3	6	-48	8	10
Cc1cc(C)cc(N2C(N)=NC(N)=NC2c2ccccc2F)c1 (centres undefined)	-1	nt	70*	12	1	-38
COc1ccc(S(=O)(=O)Nc2ccccc2OC)cc1NC(=O)c1cc2ccccc2oc1=O	3	3	-2	-189	-55*	58*
Cc1cccc(N/C=C/C(=O)c2cccs2)c1C	-2	59*	79*	-83	-34	-10
CCN(CC)c1ccc(N2C(=O)/C(=C/c3cccnc3)SC2=S)cc1	-2	19	-20	8	-39	56*
COc1ccc(-c2nsc3c(N4CCCC4)ncnc23)cc1	-5	5	81*	-44	-38	-16
CCN1/C(=C/C(C)=C/c2sc3ccccc3[n+]2CC)Sc2ccccc21	-2	47	50*	95*	-43	6
COc1ccc(N(CC(=O)NCc2ccccc2C)S(=O)(=O)c2ccccc2[N+](=O)[O-])c(OC)c1	-1	8	2	21	-14	23
COc1ccc(NC(=O)/C(Cl)=C(/Cl)S(=O)Cc2ccc(Cl)cc2)cn1 (centres undefined)	-4	21	-27	97*	-88*	87*
O=C(/C=C/c1ccccc1)NC(NC(=S)Nc1ccc(Cl)cc1)C(Cl)(Cl)Cl (centres undefined)	-1	-18	52*	16	-2	2
CCOc1ccc(/C=C/C(=O)c2c(O)cc(C)oc2=O)cc1	-1	nt	66*	-283	1	0
N#Cc1c(NC(=O)/C=C/c2ccco2)sc2c1CCCC2	-2	-2	-8	-302	-52*	62*
O=C(Nc1ccncc1)c1c(F)c(F)c(F)c(F)c1F	44*	nt	-6	23	-14	34
O=C(C[C@@H]1C/C=C\CCCC(=O)OC[C@@H]2CCCN2C1=O)N[C@H](CO)Cc1ccccc1	-2	nt	5	7	5	-6
CCOc1ccc(N2C(=O)C3C4C=CC([C@H]5CC45)[C@@H]3C2=O)cc1 (some centres undefined)	0	nt	17	-23	-5	15
Clc1ccccc1CN(Cc1ccccc1)c1ncnc2nc[nH]c12	-1	13	-9	23	-12	13
O=C(CSc1nnc(NC(=O)c2ccc(F)cc2)s1)NCc1ccco1	0	nt	56*	-105	9	1
COc1cccc(/C=N/Nc2ccc(C(=O)O)cc2)c1O	-2	18	56*	95*	7	0
O=C(Nc1ccc(Oc2ccc(Cl)cc2)c(Cl)c1)c1cc(I)cc(I)c1O	4	nt	2	-34	23	66*
CCOC(=O)[C@]12Cc3c(cc(OC)c(OC)c3OC)[C@H]1N(C1CCCCC1)C(=O)c1cc(OC)ccc12	-1	nt	67*	32	nt	nt
c1ccc(-c2noc(-c3cccc4ccccc34)n2)nc1	-4	-22	53*	-43	-30	-8
